Measurements from the supplement of paper PMC12067093, “Discovery and optimisation of a covalent ligand for TRIM25 and its application to targeted protein ubiquitination” (Chemical Science, 2025).
The full data set covers some 21,000 targets. This sample favours those with the largest changes.

How the values were obtained:
[1] = compound: Cc1cc(ccc1-c1ccccc1)C(=O)N1CCCN(CC1)C(=O)CCl [compound 10]; test: probe-labelled cysteine peptide fold change vs DMSO (competition) (log2 fold change); higher = less target engagement (more negative = stronger competition); settings: THP-1, incubation time: 4 h
[2] = compound: CC1Cc2ccccc2N1C(=O)C1CCCN(C1)C(=O)CCl (mixture of isomers) [TRIM25 ligand 11 (diastereomer mixture)]; test: as above; settings: THP-1, incubation time: 4 h

Sequence of UniProt Q14966 (Q14966 whole entry, looked up): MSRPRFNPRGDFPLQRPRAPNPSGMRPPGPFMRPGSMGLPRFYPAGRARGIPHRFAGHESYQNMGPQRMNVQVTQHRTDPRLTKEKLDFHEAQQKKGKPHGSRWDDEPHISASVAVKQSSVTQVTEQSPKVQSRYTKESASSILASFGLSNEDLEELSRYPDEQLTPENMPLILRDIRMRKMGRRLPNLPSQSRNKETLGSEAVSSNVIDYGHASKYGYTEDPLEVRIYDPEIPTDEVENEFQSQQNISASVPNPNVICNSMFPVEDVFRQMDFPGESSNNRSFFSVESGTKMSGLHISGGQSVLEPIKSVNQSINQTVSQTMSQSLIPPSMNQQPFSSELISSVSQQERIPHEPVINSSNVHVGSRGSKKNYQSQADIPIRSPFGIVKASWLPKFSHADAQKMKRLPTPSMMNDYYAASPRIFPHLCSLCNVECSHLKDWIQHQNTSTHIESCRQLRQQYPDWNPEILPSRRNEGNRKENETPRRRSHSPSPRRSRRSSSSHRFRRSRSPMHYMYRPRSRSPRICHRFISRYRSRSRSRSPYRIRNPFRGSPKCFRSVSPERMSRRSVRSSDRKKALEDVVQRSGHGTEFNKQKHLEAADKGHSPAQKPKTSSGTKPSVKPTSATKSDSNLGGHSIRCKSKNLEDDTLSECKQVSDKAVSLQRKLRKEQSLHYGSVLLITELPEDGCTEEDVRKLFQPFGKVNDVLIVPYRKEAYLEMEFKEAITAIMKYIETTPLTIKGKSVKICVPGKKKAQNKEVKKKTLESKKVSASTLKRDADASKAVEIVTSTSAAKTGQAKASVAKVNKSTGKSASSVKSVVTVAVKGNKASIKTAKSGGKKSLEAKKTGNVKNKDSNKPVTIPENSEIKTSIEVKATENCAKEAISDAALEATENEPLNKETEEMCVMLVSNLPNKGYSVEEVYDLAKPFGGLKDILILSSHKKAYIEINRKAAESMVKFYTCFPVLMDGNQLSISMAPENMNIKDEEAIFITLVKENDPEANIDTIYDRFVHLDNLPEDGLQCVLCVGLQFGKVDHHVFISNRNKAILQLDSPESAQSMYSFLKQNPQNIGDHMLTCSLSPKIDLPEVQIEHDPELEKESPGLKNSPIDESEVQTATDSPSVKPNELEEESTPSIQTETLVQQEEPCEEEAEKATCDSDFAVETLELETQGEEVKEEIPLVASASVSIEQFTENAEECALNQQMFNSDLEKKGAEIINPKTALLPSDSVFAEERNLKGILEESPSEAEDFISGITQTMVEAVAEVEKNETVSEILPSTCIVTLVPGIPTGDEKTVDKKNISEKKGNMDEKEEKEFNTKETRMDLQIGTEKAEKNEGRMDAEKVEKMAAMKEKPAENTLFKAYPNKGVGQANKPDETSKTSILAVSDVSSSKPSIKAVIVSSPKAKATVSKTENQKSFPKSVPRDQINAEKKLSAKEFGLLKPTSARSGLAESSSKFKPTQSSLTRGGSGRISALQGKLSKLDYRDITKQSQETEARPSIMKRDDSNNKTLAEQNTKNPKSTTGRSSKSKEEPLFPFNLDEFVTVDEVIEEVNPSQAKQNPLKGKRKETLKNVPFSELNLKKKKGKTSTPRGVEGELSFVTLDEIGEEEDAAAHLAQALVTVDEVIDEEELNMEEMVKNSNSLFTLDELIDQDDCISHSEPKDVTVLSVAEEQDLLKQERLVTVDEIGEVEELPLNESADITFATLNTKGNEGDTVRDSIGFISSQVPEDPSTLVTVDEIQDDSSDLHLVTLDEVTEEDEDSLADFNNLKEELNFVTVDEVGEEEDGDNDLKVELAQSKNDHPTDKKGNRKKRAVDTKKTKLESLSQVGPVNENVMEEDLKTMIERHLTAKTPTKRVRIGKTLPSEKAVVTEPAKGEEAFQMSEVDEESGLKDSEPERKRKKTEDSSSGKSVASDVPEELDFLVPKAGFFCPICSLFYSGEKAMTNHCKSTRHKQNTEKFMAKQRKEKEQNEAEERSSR
Sequence of UniProt Q9H6Y2 (Q9H6Y2 whole entry, looked up): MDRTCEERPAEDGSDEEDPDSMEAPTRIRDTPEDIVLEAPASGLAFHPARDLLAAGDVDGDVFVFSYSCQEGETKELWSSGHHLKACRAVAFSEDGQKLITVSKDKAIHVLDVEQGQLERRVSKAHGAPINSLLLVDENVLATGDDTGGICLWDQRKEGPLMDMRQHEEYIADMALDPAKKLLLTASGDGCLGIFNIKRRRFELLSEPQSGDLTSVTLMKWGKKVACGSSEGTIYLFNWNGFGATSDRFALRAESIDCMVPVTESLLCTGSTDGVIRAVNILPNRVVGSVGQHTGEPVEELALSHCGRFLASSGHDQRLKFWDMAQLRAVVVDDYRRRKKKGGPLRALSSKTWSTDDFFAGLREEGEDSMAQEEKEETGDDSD
Sequence of UniProt Q8N1G0 (Q8N1G0 whole entry, looked up): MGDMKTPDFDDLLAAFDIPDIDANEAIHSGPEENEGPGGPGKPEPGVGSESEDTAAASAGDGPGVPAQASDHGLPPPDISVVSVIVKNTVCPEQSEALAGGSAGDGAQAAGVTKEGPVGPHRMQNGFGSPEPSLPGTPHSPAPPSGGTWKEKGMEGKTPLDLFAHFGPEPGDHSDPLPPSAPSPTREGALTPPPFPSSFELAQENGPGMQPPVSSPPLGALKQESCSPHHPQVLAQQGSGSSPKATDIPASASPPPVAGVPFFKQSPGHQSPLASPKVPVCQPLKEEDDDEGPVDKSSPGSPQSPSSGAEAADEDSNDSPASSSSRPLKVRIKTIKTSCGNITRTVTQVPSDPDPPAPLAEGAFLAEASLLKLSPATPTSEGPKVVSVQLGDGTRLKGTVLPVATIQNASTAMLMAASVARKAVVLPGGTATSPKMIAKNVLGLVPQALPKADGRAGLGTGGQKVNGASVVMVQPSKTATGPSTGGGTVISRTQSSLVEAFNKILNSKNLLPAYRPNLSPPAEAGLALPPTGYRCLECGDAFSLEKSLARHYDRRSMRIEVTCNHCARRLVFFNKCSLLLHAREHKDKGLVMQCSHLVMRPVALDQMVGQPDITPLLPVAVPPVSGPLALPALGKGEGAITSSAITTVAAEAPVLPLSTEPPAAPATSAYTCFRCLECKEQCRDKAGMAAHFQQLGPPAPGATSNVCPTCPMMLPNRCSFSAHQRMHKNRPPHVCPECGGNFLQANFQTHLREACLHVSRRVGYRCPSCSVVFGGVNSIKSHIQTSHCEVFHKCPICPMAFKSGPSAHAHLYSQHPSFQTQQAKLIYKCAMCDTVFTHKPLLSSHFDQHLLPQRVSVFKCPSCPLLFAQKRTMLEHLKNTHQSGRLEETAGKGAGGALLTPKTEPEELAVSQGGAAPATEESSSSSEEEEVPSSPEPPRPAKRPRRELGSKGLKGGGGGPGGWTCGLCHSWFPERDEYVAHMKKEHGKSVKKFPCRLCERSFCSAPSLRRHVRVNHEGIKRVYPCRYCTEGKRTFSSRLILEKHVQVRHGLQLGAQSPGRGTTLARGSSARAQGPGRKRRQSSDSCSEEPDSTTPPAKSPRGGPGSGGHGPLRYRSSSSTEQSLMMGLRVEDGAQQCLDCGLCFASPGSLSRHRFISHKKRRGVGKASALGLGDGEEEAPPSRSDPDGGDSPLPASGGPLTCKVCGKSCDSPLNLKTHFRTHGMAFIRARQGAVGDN
Sequence of UniProt Q8N302 (Q8N302 whole entry, looked up): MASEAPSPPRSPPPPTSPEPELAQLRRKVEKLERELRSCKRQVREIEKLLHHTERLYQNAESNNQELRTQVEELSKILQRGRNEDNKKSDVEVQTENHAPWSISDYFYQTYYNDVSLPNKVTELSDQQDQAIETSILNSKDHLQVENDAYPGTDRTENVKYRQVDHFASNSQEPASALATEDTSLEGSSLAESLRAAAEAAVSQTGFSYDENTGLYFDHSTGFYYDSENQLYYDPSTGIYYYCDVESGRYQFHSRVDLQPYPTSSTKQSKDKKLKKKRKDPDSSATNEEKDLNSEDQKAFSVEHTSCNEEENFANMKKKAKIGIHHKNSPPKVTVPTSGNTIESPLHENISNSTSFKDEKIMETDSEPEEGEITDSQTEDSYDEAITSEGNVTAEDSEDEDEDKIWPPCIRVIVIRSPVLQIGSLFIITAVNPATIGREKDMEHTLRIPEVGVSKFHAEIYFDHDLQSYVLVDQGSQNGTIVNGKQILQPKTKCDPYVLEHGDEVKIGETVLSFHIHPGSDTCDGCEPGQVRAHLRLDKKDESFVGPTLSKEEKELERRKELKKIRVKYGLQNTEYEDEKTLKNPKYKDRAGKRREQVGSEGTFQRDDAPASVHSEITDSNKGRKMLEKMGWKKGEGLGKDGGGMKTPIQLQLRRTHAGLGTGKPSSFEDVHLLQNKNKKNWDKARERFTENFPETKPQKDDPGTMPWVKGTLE
Sequence of UniProt O96019 (O96019 whole entry, looked up): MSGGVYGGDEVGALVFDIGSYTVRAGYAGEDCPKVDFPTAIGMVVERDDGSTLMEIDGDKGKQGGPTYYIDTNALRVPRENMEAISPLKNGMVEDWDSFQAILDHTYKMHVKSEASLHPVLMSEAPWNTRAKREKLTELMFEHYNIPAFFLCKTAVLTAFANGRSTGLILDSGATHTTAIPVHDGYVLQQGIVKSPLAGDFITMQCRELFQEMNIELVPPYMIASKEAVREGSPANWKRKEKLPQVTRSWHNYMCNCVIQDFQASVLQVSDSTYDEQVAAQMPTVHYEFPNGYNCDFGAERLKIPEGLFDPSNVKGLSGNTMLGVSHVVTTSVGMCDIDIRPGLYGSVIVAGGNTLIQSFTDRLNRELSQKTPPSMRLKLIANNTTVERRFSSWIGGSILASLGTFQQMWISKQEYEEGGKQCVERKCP
Sequence of UniProt Q5VV52 (Q5VV52 whole entry, looked up): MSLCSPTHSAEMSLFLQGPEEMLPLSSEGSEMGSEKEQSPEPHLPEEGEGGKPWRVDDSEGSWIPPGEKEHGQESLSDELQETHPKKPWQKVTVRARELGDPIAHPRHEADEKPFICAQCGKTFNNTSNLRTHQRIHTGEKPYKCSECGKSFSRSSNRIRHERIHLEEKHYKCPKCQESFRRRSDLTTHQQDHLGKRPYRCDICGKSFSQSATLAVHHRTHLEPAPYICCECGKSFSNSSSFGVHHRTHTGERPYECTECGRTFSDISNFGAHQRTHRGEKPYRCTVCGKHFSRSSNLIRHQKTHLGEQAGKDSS

Target	probe-labelled cysteine peptide fold change ([1]; 10 µM)	probe-labelled cysteine peptide fold change ([1]; 50 µM)	probe-labelled cysteine peptide fold change ([2]; 10 µM)	probe-labelled cysteine peptide fold change ([2]; 50 µM)
ZFAND2B_Q8WV99_134_HRHPLDHDCSGEGHPTSR (UniProt Q8WV99)	-0.148	0.178		
ZFAND2A_Q8N6M9_84_GQIPDVVVGDHIDRDCDSHPGK (UniProt Q8N6M9)	1.7	3.88		
AARS_P49588_184+187_DNFWEMGDTGPCGPCSEIHYDR (UniProt P49588)			0.105	-0.0756
WDR82_Q6UXN9_195_TCEWTGLK (UniProt Q6UXN9)	-0.0459	0.418		
ADAM15_Q13444_409_ALLDGMGSCLFER (UniProt Q13444)			-0.145	0.146
ZC3H12A_Q5D1E8_374_RPSPSSQSSSLLTESEQCSLDGK (UniProt Q5D1E8)	-0.349	-0.484		
ZNF189_O75820_262_CSDCGK<|>ZSCAN22_P52741_466_CSDCGK<|>ZNF16_Q09FC8_435_CSDCGK<|>ZNF81_Q2M218_640_CSDCGK<|>ZNF134_Q5JVG2_290_CSDCGK<|>ZNF415_Q8N8J6_574_CSDCGK (UniProt Q8N8J6+Q5JVG2+Q2M218+Q09FC8+P52741+O75820)	0.0389	0.142		
ZNF512_Q96ME7_540_NNEELVVSASCK (UniProt Q96ME7)	0.0455	0.0373		
ADK_P55263_160_SLIANLAAANCYKK (UniProt P55263)			-0.669	-0.408
XPO4_Q9C0E2_723_ANLVIQCENWWNLAK (UniProt Q9C0E2)	0.102	-0.0501		
ZNF598_Q86UK7_867_VCPTCQQVLAHGDASSHQALHAAR (UniProt Q86UK7)	0.228	0.187		
ZNF687_Q8N1G0_91_NTVCPEQSEALAGGSAGDGAQAAGVTK (UniProt Q8N1G0)	-0.392	-0.0527		
ADD2_P35612_224_CIIHLHTPATAAVSAMK (UniProt P35612)			-0.0204	-0.168
ACTN4_O43707_879_RELPPDQAEYCIAR (UniProt O43707)			0.0491	0.0892
AGGF1_Q8N302_494_CDPYVLEHGDEVK (UniProt Q8N302)			0.0808	0.0697
A6NIZ1_A6NIZ1_118_VKDTDDVPMILVGNKCDLEDER<|>RAP1B_P61224_118_VKDTDDVPMILVGNKCDLEDER (UniProt P61224+A6NIZ1)			-0.583	-0.426
ACADVL_P49748_237_TSAVPSPCGK (UniProt P49748)			-0.126	-0.057

Target	probe-labelled cysteine peptide fold change ([1]; 10 µM)	probe-labelled cysteine peptide fold change ([1]; 50 µM)	probe-labelled cysteine peptide fold change ([2]; 10 µM)	probe-labelled cysteine peptide fold change ([2]; 50 µM)
YY1_P25490_390_IHTGDRPYVCPFDGCNK (UniProt P25490)	0.136	0.715		
ZNF562_Q6V9R5_17_EPICPFEEK<|>ZNF561_Q8N587_17_EPICPFEEK (UniProt Q8N587+Q6V9R5)	-0.186	-1.08		
ACADS_P16219_109_GCASTGVIMSVNNSLYLGPILK (UniProt P16219)			0.201	0.216
ZNF691_Q5VV52_176_CQESFR (UniProt Q5VV52)	-0.0275	-0.0396		
ZNF638_Q14966_688_EQSLHYGSVLLITELPEDGCTEEDVR (UniProt Q14966)	0.0192	0.11		
WDR48_Q8TAF3_366_GGASIIQCHILNDKR (UniProt Q8TAF3)	0.239	-0.0402		
AAAS_Q9NRG9_335_CQTGCWSPDGSR (UniProt Q9NRG9)			0.605	-0.129
WDR47_O94967_672_GSIYCVAWSPCGQLLATGSNDK (UniProt O94967)	-0.439	-1.25		
WDR81_Q562E7_215_GSPACPSLLR (UniProt Q562E7)	-0.185	-0.529		
ACTL6A_O96019_152_LTELMFEHYNIPAFFLCK (UniProt O96019)			-0.0461	0.0154
WDR77_Q9BQA1_186_DSVFLSCSEDNR (UniProt Q9BQA1)	0.136	0.227		
ZMYM4_Q5VZL5_1499_SCVPNSPMWYSTFPIDPGTLDTMLTR (UniProt Q5VZL5)	-0.668	-0.33		
ZNF592_Q92610_592_IHVPASGYCCLECGDAFALEK (UniProt Q92610)	-0.0351	-0.192		
YEATS2_Q9ULM3_565_QEDSLFASMPPLCPIGSHPK (UniProt Q9ULM3)	-0.301	-0.418		
XPO1_O14980_528_DLLGLCEQKR (UniProt O14980)	-0.248	-1.11		
ZC3H10_Q96K80_140_EEVPICR (UniProt Q96K80)	-0.106	0.152		
WDR55_Q9H6Y2_5_TCEERPAEDGSDEEDPDSMEAPTR (UniProt Q9H6Y2)	-0.668	-1.19		
